# Assay results published in PubChem BioAssay (Tox21).
# Records with an inconclusive call do not appear. Unmarked numbers belong to inactive results. Calls follow the shape of the dose curve; as a rule, active = well fitted cell-killing curve with a large enough effect in the repeat runs; inconclusive = weak or mixed curves, or effect the other way; inactive = flat fitted curve, though single readings scatter.
# Experiment: qHTS assay to identify small molecule agonists of the sonic hedgehog signaling (Shh) pathway - cell viability counter screen (AID 1259366); also: nearly all actives have a fitted effect of over 50% in size
# Details: NIH/3T3 Gli1-Luc viability, CellTiter-Fluor, 24 h; series mostly up to 92.4 µM; viability change, negative = cytotoxic: at the top concentration
# Source text: National Center for Advancing Translational Sciences [NCATS]
# NIH Chemical Genomics Center [NCGC]
# U.S. Environmental Protection Agency [EPA]
# National Institutes of Environmental Health Sciences [NIEHS]
# National Toxicology Program [NTP]
# U.S. Food and Drug Administration [FDA]
# The sonic hedgehog (Shh) pathway is essential for normal embryonic development. Dysregulation of the Shh pathway can cause severe developmental defects in organs. Therefore chemicals that interfere with the pathway are potential developmental toxicants. A cell line designated 3T3Gli1-Luc (DMB/OARSA/CFSAN/FDA, Laurel, MD), a NIH/3T3 derived clone containing stably integrated Gli1-Luc reporter is used to detect chemical interference of the Shh pathway, by changes in the expression of the firefly Luc gene under the control of the Gli1 transcriptional response element. This cell line was used to screen Tox21 libraries for identifying and prioritizing the potential developmental toxicants that interfere Shh pathway. The cytotoxicity of the compounds was tested in parallel by measuring the cell viability using CellTiter-Fluor assay system (Promega, Madison, WI) in the same wells.
# Tox21 Assay Protocol Summary:
# 3T3 Gli1-Luc cells were dispensed at 2,000 per well in 5uL of culture medium into white solid bottom 1536-well plates (Greiner Bio-One, Monroe, NC) using a Multidrop Combi (Thermo Scientific, Waltham, MA) dispenser. The assay plates were incubated at 37 C and 5% CO2 for 4hr, and then 23nL of compounds dissolved in DMSO and positive control were transferred using a Pintool station (Wako, San Diego, CA). The assay plates were incubated at 37C and 5% CO2 for 24hr. For viability read, after 23hr of compound treatment, 1uL of CellTiter-Fluor reagent (Promega Corporation, Madison, WI) was added to each well of the assay plates using Flying Reagent Dispenser (FRD, Aurora Discovery, San Diego, CA) and incubated the assay plates at 37C for 1hr. The fluorescence signal was quantified using a ViewLux plate reader (Perkin Elmer, Shelton, CT).
# % is scaled to controls: 0 for no effect and ±100 for the full control effect.
row,Structure (SMILES),"viability change, negative = cytotoxic"
1,O=C(O)c1ccc(OCCN2CCCCC2)cc1,12.4% [at 42.5 µM]
2,C=CCOc1cc(Cl)ccc1C(=O)NCCN(CC)CC,-12.1% [at 42.5 µM]
3,CC(C)COC(=O)CC(C(=O)OCC(C)C)S(=O)(=O)O (stereo not given),0.336%
4,Cc1ccccc1OCC1CO1 (stereo not given),-2.51%
5,CC(C)CCO,0.438%
6,N#CCCOCCOCCC#N,3.66%
7,C=CCCCCCCCCCCC,3.1% [at 8.39 µM]
8,Nc1ccnc(=O)[nH]1,2.42%
9,CC(=O)OCC(=O)[C@@]1(O)[C@H](OC(C)=O)C[C@H]2[C@@H]3CCC4=CC(=O)C=C[C@]4(C)[C@@]3(F)[C@@H](O)C[C@@]21C,4.98% [at 42.5 µM]
10,CCCOCCOCCOCCO,0.209%
11,Cc1cccc(Nc2ccncc2S(=O)(=O)NC(=O)NC(C)C)c1,9.62% [at 42.5 µM]
12,COc1ccc(OC)c(NC(=O)CC(C)=O)c1,1.87%
13,C=CCOC(=O)c1ccc(C(=O)OCC=C)c(C(=O)OCC=C)c1,0.368%
14,CCCCCC(=O)OCC,0.131%
15,CC(C)(C)c1ccc(C=O)cc1,0.0545%
16,O=[Si]=O,3.26%
17,CCCCCCCCOC(C)=O,2.68%
18,CCN1CN(CC)CN(CC)C1,-5.24%
19,CCCCC(CC)COC(=O)c1ccccc1 (stereo not given),1.2%
20,Cc1nc(C)nc(N2C[C@@H](C)N(c3ccnc([C@@H](C)O)n3)[C@@H](C)C2)n1,10.3% [at 42.5 µM]

row,Structure (SMILES),"viability change, negative = cytotoxic"
1,Nc1cc(C(=O)O)ccc1Cl,-6.16%
2,C=CCOCC(O)CCl (stereo not given),1.72%
3,CC(=O)OCCCc1ccccc1,1.33%
4,CC(=O)Nc1ncc([N+](=O)[O-])s1,-22.3% [at 42.5 µM]
5,C[C@H](CCC(=O)O)[C@H]1CC[C@H]2[C@@H]3[C@H](O)C[C@@H]4C[C@H](O)CC[C@]4(C)[C@H]3C[C@H](O)[C@]12C,-0.611% [at 42.5 µM]
6,COC(=O)CCC(=O)O,-5.57%
7,C/C=C(\C)C(=O)OCC/C=C\CC,-1.3%
8,CC(C)COC(=O)/C=C/c1ccccc1,2.13%
9,C=C(C)C(=O)OC,2.19%
10,CCOC(=O)C(=O)c1csc(NC=O)n1,-3.81% [at 42.5 µM]
11,CC(C)CCC(=O)CCC(C)C,3.42%
12,CO[Si](CCCCl)(OC)OC,3.34%
13,COc1cc(C=O)ccc1OC(=O)C(C)C,1.1%
14,O=S(=O)(O)c1cc(O)ccc1O,-8.7%
15,CCNC(=O)/C=C/c1cccc(Br)c1,4.31% [at 42.5 µM]
16,CC1=CC[C@H](CC=O)C1(C)C,-0.929%
17,COCC(=O)Nc1c(I)c(C(=O)NCC(O)CO)c(I)c(C(=O)N(C)CC(O)CO)c1I (stereo not given),-0.408% [at 42.5 µM]
18,Cc1cc(C)cc([N+](=O)[O-])c1,3.73%
19,C1=CCC(c2ccccc2)CC1 (stereo not given),4.29%
20,Nc1ccc(/C=C/c2ccc(N)cc2S(=O)(=O)O)c(S(=O)(=O)O)c1,0.832% [at 0.349 µM]
